According to PubChem BioAssay AID1159580 (chemical genetic matrix, 2015):
About 2,000 (36%) of roughly 5,500 compounds were called active. Inconclusive results (about 18%) are left out. No stated cut-off is given here; in the data, active means normalized growth mostly below about 0.91 (no sharp cut-off); inconclusive means no clear call, values can overlap the other calls; inactive means mostly above about 0.92. Some of the results follow.

Experiment: chemical genetic growth profiling, strain panel (AID 1159580);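 further: tested at 20 µM; growth read once vehicle control cultures reached saturation at 30 °C; 1 = growth at the plate median or of vehicle wells; lower values mean less growth of the strain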
Settings: growth OD
[1] = S. cerevisiae deletion strains, locus YCL061C, strain MRC1, active compounds read low
[2] = S. cerevisiae deletion strains, locus YHR030C, strain SLT2, active compounds read low

Measured: normalized growth

Oc1c(I)cc(Cl)c2cccnc12
active: S. cerevisiae deletion strains, locus YAL021C, strain ccr4, active compounds read low 0.0783 | S. cerevisiae deletion strains, locus YAL026C, strain drs2, active compounds read low 0.0852 | S. cerevisiae deletion strains, locus YAL030W, strain snc1, active compounds read low 0.074 | S. cerevisiae deletion strains, locus YBL061C, strain skt5, active compounds read low 0.0782 | S. cerevisiae deletion strains, locus YBR009C, strain hhf1, active compounds read low 0.0791 | S. cerevisiae deletion strains, locus YBR023C, strain chs3, active compounds read low 0.0818 | S. cerevisiae deletion strains, locus YBR171W, strain sec66, active compounds read low 0.115 | S. cerevisiae deletion strains, locus YBR231C, strain swc5, active compounds read low 0.0829 | S. cerevisiae deletion strains, locus YBR279W, strain paf1, active compounds read low 0.0782 | S. cerevisiae deletion strains, locus YCL011C, strain gbp2, active compounds read low 0.0716 | S. cerevisiae deletion strains, locus YCL016C, strain dcc1, active compounds read low 0.0859 | [1] 0.0889 | S. cerevisiae deletion strains, locus YCL069W, strain vba3, active compounds read low 0.0861 | S. cerevisiae deletion strains, locus YCR088W, strain abp1, active compounds read low 0.0839 | S. cerevisiae deletion strains, locus YDL005C, strain med2, active compounds read low 0.0947 | S. cerevisiae deletion strains, locus YDL040C, strain nat1, active compounds read low 0.0731 | S. cerevisiae deletion strains, locus YDR001C, strain nth1, active compounds read low 0.0804 | S. cerevisiae deletion strains, locus YDR069C, strain doa4, active compounds read low 0.0805 | S. cerevisiae deletion strains, locus YDR137W, strain rgp1, active compounds read low 0.12 | S. cerevisiae deletion strains, locus YDR159W, strain sac3, active compounds read low 0.115 | S. cerevisiae deletion strains, locus YDR195W, strain ref2 0.156 | S. cerevisiae deletion strains, locus YDR297W, strain sur2, active compounds read low 0.074 | S. cerevisiae deletion strains, locus YDR334W, strain swr1, active compounds read low 0.0896 | S. cerevisiae deletion strains, locus YDR335W, strain msn5, active compounds read low 0.0873 | S. cerevisiae deletion strains, locus YDR392W, strain spt3, active compounds read low 0.119 | S. cerevisiae deletion strains, locus YEL003W, strain gim4, active compounds read low 0.0685 | S. cerevisiae deletion strains, locus YEL037C, strain rad23, active compounds read low 0.0804 | S. cerevisiae deletion strains, locus YEL061C, strain CIN8 (second series), active compounds read low 0.0788 | S. cerevisiae deletion strains, locus YER015W, strain faa2, active compounds read low 0.0769 | S. cerevisiae deletion strains, locus YER016W, strain bim1, active compounds read low 0.0802 | S. cerevisiae deletion strains, locus YER111C, strain swi4, active compounds read low 0.103 | S. cerevisiae deletion strains, locus YER155C, strain BEM2 (second series), active compounds read low 0.127 | S. cerevisiae deletion strains, locus YFR010W, strain ubp6, active compounds read low 0.0904 | S. cerevisiae deletion strains, locus YGL167C, strain pmr1, active compounds read low 0.0969 | S. cerevisiae deletion strains, locus YGL173C, strain kem1, active compounds read low 0.088 | S. cerevisiae deletion strains, locus YGL227W, strain vid30, active compounds read low 0.0887 | S. cerevisiae deletion strains, locus YGL240W, strain doc1, active compounds read low 0.104 | S. cerevisiae deletion strains, locus YGL253W, strain hxk2, active compounds read low 0.0777 | S. cerevisiae deletion strains, locus YHR013C, strain ard1, active compounds read low 0.139 | S. cerevisiae deletion strains, locus YHR027C, strain rpn1, active compounds read low 0.0784 | [2] 0.148 | S. cerevisiae deletion strains, locus YHR079C, strain IRE1, active compounds read low 0.134 | S. cerevisiae deletion strains, locus YHR142W, strain chs7, active compounds read low 0.104 | S. cerevisiae deletion strains, locus YJL092W, strain hpr5, active compounds read low 0.0829 | S. cerevisiae deletion strains, locus YJL095W, strain BCK1 (second series), active compounds read low 0.0763 | S. cerevisiae deletion strains, locus YJL095W, strain BCK1, active compounds read low 0.127 | S. cerevisiae deletion strains, locus YJL115W, strain asf1, active compounds read low 0.101 | S. cerevisiae deletion strains, locus YJL129C, strain trk1, active compounds read low 0.102 | S. cerevisiae deletion strains, locus YJL154C, strain vps35, active compounds read low 0.0859 | S. cerevisiae deletion strains, locus YJL164C, strain tpk1, active compounds read low 0.0769 | S. cerevisiae deletion strains, locus YJL166W, strain qcr8, active compounds read low 0.0785 | S. cerevisiae deletion strains, locus YJR066W, strain TOR1, active compounds read low 0.00414 | S. cerevisiae deletion strains, locus YKL160W, strain elf1, active compounds read low 0.0922 | S. cerevisiae deletion strains, locus YKR026C, strain gcn3, active compounds read low 0.0898 | S. cerevisiae deletion strains, locus YKR091W, strain srl3, active compounds read low 0.0766 | S. cerevisiae deletion strains, locus YLL001W, strain dnm1, active compounds read low 0.0857 | S. cerevisiae deletion strains, locus YLL026W, active compounds read low 0.0726 | S. cerevisiae deletion strains, locus YLL041C, strain sdh2, active compounds read low 0.0731 | S. cerevisiae deletion strains, locus YLR027C, strain aat2, active compounds read low 0.071 | S. cerevisiae deletion strains, locus YLR113W, strain HOG1, active compounds read low 0.163 | S. cerevisiae deletion strains, locus YLR221C, strain rsa3, active compounds read low 0.0761 | S. cerevisiae deletion strains, locus YLR258W, strain gsy2, active compounds read low 0.0743 | S. cerevisiae deletion strains, locus YLR262C, strain YPT6 (second series), active compounds read low 0.0974 | S. cerevisiae deletion strains, locus YLR320W, strain mms22, active compounds read low 0.0998 | S. cerevisiae deletion strains, locus YLR342W, strain FKS1, active compounds read low 0.0803 | S. cerevisiae deletion strains, locus YLR357W, strain rsc2, active compounds read low 0.172 | S. cerevisiae deletion strains, locus YLR370C, strain arc18, active compounds read low 0.0859 | S. cerevisiae deletion strains, locus YLR384C, strain iki3, active compounds read low 0.0798 | S. cerevisiae deletion strains, locus YML120C, strain ndi1, active compounds read low 0.0749 | S. cerevisiae deletion strains, locus YMR058W, strain fet3, active compounds read low 0.0885 | S. cerevisiae deletion strains, locus YMR125W, strain sto1, active compounds read low 0.106 | S. cerevisiae deletion strains, locus YMR129W, active compounds read low 0.0728 | S. cerevisiae deletion strains, locus YMR205C, strain PFK2, active compounds read low 0.11 | S. cerevisiae deletion strains, locus YMR231W, strain pep5, active compounds read low 0.0867 | S. cerevisiae deletion strains, locus YNL071W, strain lat1, active compounds read low 0.0765 | S. cerevisiae deletion strains, locus YNL183C, strain NPR1, active compounds read low 0.00429 | S. cerevisiae deletion strains, locus YNL209W, strain ssb2, active compounds read low 0.076 | S. cerevisiae deletion strains, locus YNL248C, strain rpa49, active compounds read low 0.104 | S. cerevisiae deletion strains, locus YNL322C, strain KRE1 (second series), active compounds read low 0.0819 | S. cerevisiae deletion strains, locus YNR049C, strain mso1, active compounds read low 0.0835 | S. cerevisiae deletion strains, locus YOR001W, strain rrp6, active compounds read low 0.0849 | S. cerevisiae deletion strains, locus YOR070C, strain gyp1, active compounds read low 0.106 | S. cerevisiae deletion strains, locus YOR080W, strain dia2, active compounds read low 0.0874 | S. cerevisiae deletion strains, locus YOR083W, strain WHI5, active compounds read low 0.0797 | S. cerevisiae deletion strains, locus YOR106W, strain vam3, active compounds read low 0.0829 | S. cerevisiae deletion strains, locus YOR231W, strain MKK1, active compounds read low 0.122 | S. cerevisiae deletion strains, locus YOR265W, strain rbl2, active compounds read low 0.072 | S. cerevisiae deletion strains, locus YOR270C, strain vph1, active compounds read low 0.139 | S. cerevisiae deletion strains, locus YOR290C, strain snf2, active compounds read low 0.0977 | S. cerevisiae deletion strains, locus YPL051W, strain arl3, active compounds read low 0.0807 | S. cerevisiae deletion strains, locus YPL078C, strain atp4, active compounds read low 0.0919 | S. cerevisiae deletion strains, locus YPL106C, strain sse1, active compounds read low 0.139 | S. cerevisiae deletion strains, locus YPL240C, strain hsp82, active compounds read low 0.0779 | S. cerevisiae deletion strains, locus YPL256C, strain CLN2, active compounds read low 0.143

C#CCOc1c(Cl)cccc1Cl
inactive: S. cerevisiae deletion strains, locus YAL013W, strain DEP1, active compounds read low 0.97 | S. cerevisiae deletion strains, locus YBR229C, strain ROT2, active compounds read low 0.989 | [1] 0.954 | S. cerevisiae deletion strains, locus YDL101C, strain DUN1, active compounds read low 0.962 | S. cerevisiae deletion strains, locus YDL134C, strain PPH21, active compounds read low 1.01 | S. cerevisiae deletion strains, locus YDR150W, strain NUM1, active compounds read low 0.937 | S. cerevisiae deletion strains, locus YEL061C, strain CIN8, active compounds read low 1.01 | S. cerevisiae deletion strains, locus YGR078C, strain PAC10, active compounds read low 0.992 | [2] 0.995 | S. cerevisiae deletion strains, locus YHR087W, strain rtc3, active compounds read low 1.04 | S. cerevisiae deletion strains, locus YJR043C, strain POL32, active compounds read low 0.972 | S. cerevisiae deletion strains, locus YJR075W, strain HOC1, active compounds read low 1.03 | S. cerevisiae deletion strains, locus YKL190W, strain CNB1, active compounds read low 1.01 | S. cerevisiae deletion strains, locus YLR039C, strain RIC1, active compounds read low 0.872 | S. cerevisiae deletion strains, locus YLR058C, strain SHM2 (second series), active compounds read low 1.01 | S. cerevisiae deletion strains, locus YLR085C, strain ARP6, active compounds read low 0.966 | S. cerevisiae deletion strains, locus YLR262C, strain YPT6, active compounds read low 0.838 | S. cerevisiae deletion strains, locus YML094W, strain GIM5, active compounds read low 0.987 | S. cerevisiae deletion strains, locus YMR219W, strain ESC1, active compounds read low 0.995 | S. cerevisiae deletion strains, locus YMR263W, strain SAP30, active compounds read low 0.998 | S. cerevisiae deletion strains, locus YNL153C, strain GIM3, active compounds read low 0.982 | S. cerevisiae deletion strains, locus YNL298W, strain CLA4 (second series), active compounds read low 0.982 | S. cerevisiae deletion strains, locus YNL322C, strain KRE1, active compounds read low 0.986 | S. cerevisiae deletion strains, locus YNR030W, strain Alg12, active compounds read low 1.01 | S. cerevisiae deletion strains, locus YPL055C, strain LGE1, active compounds read low 0.985 | S. cerevisiae deletion strains, locus YPL241C, strain CIN2, active compounds read low 0.989 | S. cerevisiae deletion strains, locus YPR135W, strain CTF4, active compounds read low 0.998 | S. cerevisiae strains, strain wild type, active compounds read low 0.999
